Measurements published in PubChem BioAssay (NCATS).
Where “and” joins values, the source holds several entries; their conditions need not be identical. Identical values can stand only once. Results filed as inconclusive are left out. A number with no mark means an inactive call. Calls of active or inactive are those of the source. Calls come from the whole dose curve; as a rule, active = well fitted activation curve with a large enough effect; inconclusive = small, poorly fitted or top-dose-only effect; inactive = no such curve, though single readings can be large or run the other way.

Target: Cellular tumor antigen p53 (Homo sapiens) (UniProt P04637)
Assay: Primary qHTS for small molecule compounds that upregulate eGFP-tagged delta133p53alpha (in N-terminal) cells. (AID 2060322); note: nearly all actives have a fitted effect of over 75% in size;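 for activation: cells pre-induced with doxycycline then dosed without doxycycline; series mostly up to about 56 µM; 0% = DMSO vehicle and 100% = reference activator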
Settings: NCI-H358 eGFP-delta133p53alpha fluorescence, 24 h; activation: hits give high values
From the text: Assay Development and Screening Technology
National Center for Advancing Translational Sciences (NCATS),
National Institute of Health (NIH), Rockville, Maryland
Cellular senescence (CS) is one of the hallmarks of aging and age-related diseases. Senescent cells are characterized by an irreversible growth arrest, an increase in senescence-associated beta-galactosidase (SA-beta-gal) activity and p16INK4a expression, an activation of the DNA damage response pathways, and the emergence of a senescence-associated secretory phenotype (SASP).
Delta133p53alpha, a human/primate-specific p53 protein isoform, delays or inhibits the induction of CS and SASP in various types of human cells, including progeria-derived fibroblasts, primary normal astrocytes, and CD8+ T lymphocytes. Induction of delta133p53alpha with small molecule compounds may provide therapeutic opportunities for inhibition of senescence/SASP-associated pathologies in progeria syndromes, astrocyte-mediated neuroprotection in neurodegenerative diseases, and possibly prevention and treatment of a wider range of senescence- and aging-associated diseases.
Here we report the development and validation of a cell-based quantitative high throughput screening (qHTS) assay in 1,536-well format. This qHTS assay uses the NCI-H358 cell line with doxycycline-inducible expression of enhanced green fluorescent protein (eGFP)-tagged delta133p53alpha, which allows efficient and highly quantitative measurement of the protein levels.
PROTOCOL TABLE (as described by Inglese J, Shamu CE and Guy RK. 2007)
SEQUENCE No. (e.g., 1, 2, 3, etc.); […] (e.g., Cells, Incubation, Reagent, etc.); VALUE; DESCRIPTION.
1; Cells; 4uL; 800 doxycycline treated cells / well in doxycycline-free media, 1536-well black, clear-bottom low base Aurora microplates.
2; Compounds; 23 nL; Kalypsis pin tool (Wako) equipped with 1536-well pin heads, 5-azacytidine positive control.
3; Incubation; 24 hr; 37C, 5% CO2; 95% relative humidity.
4; Aspiration; 1x; BioTek EL406 washer dispenser (Agilent).
5; Fixing; 3.5% paraformaldehyde, BioTek EL406 washer dispenser (Agilent).
6; Washing; 1x PBS; BioTek EL406 washer dispenser (Agilent).
7; Nuclei staining; 1:1000 dilution of Hoechst 33342 (Thermofisher), BioTek EL406 washer dispenser (Agilent).
8; Incubation; 20 min; in the dark at room temperature.
9; Washing; 2x, 1x PBS (ThermoFisher), BioTek EL406 washer dispenser (Agilent).
10; Reagent; 10 uL; 1x PBS per well, sealed with clear adhesive tape.
NOTES (numbers refer to sequence numbers above).
1. NCI-H358 cells expressing eGFP-tagged delta133p53alpha were grown in T75 culture flasks and treated with doxycycline for 24h, at 10 ng/ml for eGFP-D133p53a cells (N-terminal cell) and 100 ng/ml for D133p53a-eGFP cells (C-terminal cells). Cells were trypsinized, counted using a Counted 3 Automated Cell Counter (Thermo Fisher), and diluted to a concentration of 200,000 cells/ml. A Multidrop Combi Reagent Dispenser (ThermoFisher) was used to dispense 800 cells/well in […] of doxycycline-free media, into 1536-well black/clear bottom low base plates (AuroraMicroplates).
2. After plating cells, 23 nl of compound library, DMSO vehicle control or positive control (5-azacytidine) were transferred by Pin Tool (Wako). The plate map layout was the same for each plate: (column 1) non-doxycycline treated cells + DMSO vehicle control; (column 2) doxycycline treated cells + DMSO vehicle control baseline; (column 3) doxycycline treated cells + positive control 57.5 uM final concentration 5-azacytidine; (column 4) doxycycline treated cells + serial dilution of 5-azacytidine, 16-point 1:2 titration spanning 1.8 nM to […] final concentration; (columns 5-48) doxycycline treated cells + titration of library compounds.
3. Cells were incubated at 37 °C, 5 % CO2, 95% RH with breathable metal lid for 24h.
4-10. […] After two washes, 10 ul of 1X PBS (Thermo Fisher) was dispensed to each well. Clear adhesive plate seals (VWR) were applied and plates stored at 4 °C.
11. […]
Potency is the fitted concentration of half-maximal effect.

Cellular tumor antigen p53 (Homo sapiens), sequence (P04637 whole entry, looked up): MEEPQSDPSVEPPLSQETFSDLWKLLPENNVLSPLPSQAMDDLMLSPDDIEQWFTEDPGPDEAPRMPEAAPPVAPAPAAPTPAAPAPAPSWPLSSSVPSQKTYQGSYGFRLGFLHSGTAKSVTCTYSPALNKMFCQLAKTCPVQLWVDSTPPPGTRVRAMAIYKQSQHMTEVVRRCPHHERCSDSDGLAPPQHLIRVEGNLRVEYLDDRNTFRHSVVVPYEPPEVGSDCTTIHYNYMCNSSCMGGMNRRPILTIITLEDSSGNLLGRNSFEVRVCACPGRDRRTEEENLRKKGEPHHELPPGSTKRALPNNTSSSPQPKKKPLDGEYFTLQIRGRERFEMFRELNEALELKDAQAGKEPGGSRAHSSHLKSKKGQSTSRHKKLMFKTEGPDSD

Compound | activation | Potency
CC(=O)OC1C(C)OC(Oc2c(-c3ccc(O)cc3)oc3cc(O)cc(O)c3c2=O)C(O)C1OC(C)=O (stereo not given) | 34.7% | 
CCN1C(=O)C=CC1=O | -15.7% | 
CC(C)CC(=O)NCCn1cc(C(=O)O)c(=O)cc1C(O)c1ccccc1 (stereo not given) | -1.53% | 
CC1=C[C@H](O)[C@H]2C(C)(C)CCC[C@]2(C)[C@@]1(O)CO | -2.68% | 
O=c1cc[nH]c(=O)[nH]1 | -12.6% | 
COc1ccc(-c2cnc3c(-c4cccc5ncccc45)cnn3c2)cc1 | 16.1% | 
CC1(C)C[C@H]2C=C(C=O)[C@]3(C(=O)O)C[C@]3(C)[C@H]2C1 | 18.8% | 
C[C@H]1CC[C@@H]2N(C1)C[C@@H]1[C@H]([C@@H](O)[C@H](O)[C@]3(O)[C@H]1C[C@@]14OC5(O)[C@@H](C[C@@H](O)[C@@H]31)[C@]4(C)CC[C@@H]5O)[C@]2(C)O | 0% | 
COc1ccccc1CN[C@H]1CCCN[C@H]1c1ccccc1 | -3.82% | 
CC(C)=CCC/C(C)=C/CO[C@@H]1O[C@H](CO)[C@@H](O)[C@H](O)[C@H]1O | -4.46% | 
CCCCCCCCCCCCCCCCCCO | 3.35% | 
CC[C@H]1OC(=O)[C@H](C)[C@@H](O[C@H]2C[C@@](C)(OC)[C@@H](O)[C@H](C)O2)[C@H](C)[C@@H](O[C@@H]2O[C@H](C)C[C@H](N(C)C)[C@@H]2O)[C@](C)(OC)C[C@@H](C)C(=O)[C@H](C)[C@@H](O)[C@]1(C)O | -25.1% | 
O[C@@](Cc1ncc(CC2(C(F)(F)F)CC2)[nH]1)(c1ccc(-n2cccn2)cc1)C(F)(F)F | -3% | 
CCc1cc(Cl)c(OC)c(C(=O)NC[C@@H]2CCCN2CC)c1O | 13.4% | 
O=[N+]([O-])c1cccc2[nH]c(CNc3nc(N4CCOCC4)nc4c3ncn4-c3ccsc3)nc12 |  | 0.301 µM (active)
CCOC(=O)c1ccccc1O | -2.51% | 
CCOc1cc(CC(=O)NC(CC(C)C)c2ccccc2N2CCCCC2)ccc1C(=O)O (stereo not given) | -4.3% | 
COc1cccc(OC)c1OCCNCC1CSc2ccccc2O1 (stereo not given) | 20.5% | 
CCCCCCOC(=O)N=C(N)c1ccc(NCc2nc3cc(C(=O)N(CCC(=O)OCC)c4ccccn4)ccc3n2C)cc1 | 20.7% | 
CC(C)=CCC/C(C)=C/CO | -11.9% | 

Compound | activation | Potency
CC1CC2C3CCC4=CC(=O)C=C[C@]4(C)[C@@]3(F)[C@@H](O)C[C@]2(C)[C@@]1(O)C(=O)CO (stereo not given in full) | -4.86% and -24.4% | 
CC(=O)CC(c1ccc([N+](=O)[O-])cc1)c1c(O)c2ccccc2oc1=O (stereo not given) | -10% | 
C=C/C=C/[C@@H]1OC[C@H](/C=C/C=C/C)[C@H]1O | -11.5% | 
CN1[C@@H]2CC(OC(=O)[C@H](CO)c3ccccc3)C[C@H]1[C@@H]1O[C@@H]12 (stereo not given in full) | -10.7% | 
COc1ccc(S(=O)(=O)Nc2cccnc2Nc2ccc(O)cc2)cc1 | -22.5% and 22.4% | 
O=c1[nH]cnc2nc[nH]c12 | -9.6% | 
C[C@H]1C[C@H]2[C@@H]3CCC4=CC(=O)C=C[C@]4(C)[C@@H]3C(=O)C[C@]2(C)[C@@]1(O)C(=O)CO | -19.3% | 
COC(=O)C1=CO[C@@H](O[C@@H]2O[C@H](CO)[C@@H](O)[C@H](O)[C@H]2O)[C@@H]2[C@@](C)(O)[C@@H](OC(=O)/C=C/c3ccc(O)cc3)C[C@]12O | -0.763% | 
CC(C)c1ccc2c(c1)C(O)CC1C(C)(CO)CCCC21C (stereo not given) | -12.5% | 
COc1ccc(-n2[nH]c(=O)c3[nH]c4cc(Cl)ccc4c(=O)c3c2=O)c(C)c1 | 9% | 
CC(C)C[C@H](NC(=O)CNC(=O)[C@H](Cc1ccc(O)cc1)NC(=O)[C@H](CO)NC(=O)[C@H](Cc1c[nH]c2ccccc12)NC(=O)[C@H](Cc1cnc[nH]1)NC(=O)[C@@H]1CCC(=O)N1)C(=O)N[C@@H](CCCN=C(N)N)C(=O)N1CCC[C@H]1C(=O)NCC(N)=O (stereo in doubt) | -1.69% | 
CC1(C)CCCC2(C)C1C(O)C=C(CO)C2(O)C(=O)O (stereo not given) | -13.7% | 
O=C(O)c1ccccc1NCCc1ccccc1 | -1.69% | 
CC(=O)O[C@H]1CC(C)(C)CC2[C@@]13[C@H](O)C[C@]1(C)[C@@]2(CCC2[C@@]4(C)CC[C@H](O[C@@H]5OC[C@H](O[C@@H]6O[C@H](CO)[C@@H](O)[C@H](O)[C@H]6O[C@@H]6OC[C@@H](O)[C@H](O)[C@H]6O)[C@H](O)[C@H]5O[C@@H]5O[C@H](CO)[C@@H](O)[C@H](O)[C@H]5O)C(C)(C)C4CC[C@]21C)O[C@@H]3O (stereo not given in full) | -7.63% | 
CN(C)S(=O)(=O)c1ccc2c(c1)/C(=C/c1cc3c([nH]1)CCCC3)C(=O)N2 |  | 6.75 µM (active)
CC1(C)SCCN(S(=O)(=O)c2ccc(OCC#CCO)cc2)[C@@H]1C(=O)NO | 9.74% | 
CC(C)CNC(=O)/C=C/CCCCc1ccc2c(c1)OCO2 | 10.7% | 
C=CC(C)(O)CCC1C(C)(O)CCC2C(C)(C)CCCC21C (stereo not given) | 9.82% | 
S=P(N1CC1)(N1CC1)N1CC1 | 31.6% | 
CC1COC2(CCN(c3nc(=O)c4cc(C(F)(F)F)cc([N+](=O)[O-])c4s3)CC2)O1 (stereo not given) | -5.81% and -10.5% | 
